Fewer than 10 of roughly 67,000 compounds were called active. The call rests on the fitted dose curve; in most records, active means well fitted activation curve with a large enough effect (not every such curve was filed as active); inconclusive means small, poorly fitted or top-dose-only effect, or another doubt; inactive means no such curve, though single readings can be large or run the other way. The list is a sample of the results.
test: Ubiquitin-GFP Assay; conditions: Ubiquitin-GFP reporter cells, proteasome inhibition, GFP fluorescence, untreated = 0%, 10 µM MG-132 = 100%; series mostly up to 45.9 µM; activation (GFP accumulation): at the top concentration
From the text: NIH Chemical Genomics Center [NCGC]
NIH Molecular Libraries Screening Centers Network [MLSCN]
The ubiquitin-proteasome pathway is present within all eukaryotic cells and plays roles in normal cellular functions and disease-related dysfunction. Proteins are tagged with a poly-ubiquitin chain that targets them for the proteasome, a multimeric protease, that degrades the protein into peptides and free ubiquitin. The proteasome has a key role in regulating cell cycle and growth and is known to control the levels of cyclins and CDK inhibitors as well as tumor suppressor proteins. Additionally, the activation of NF- B is controlled by ubiquitin-labeling and degradation of the inhibitory protein I B . […] With this in mind, proteasome inhibitors such as MG-132 and PS-341 have been used to inhibit tumor cell growth.
A cellular assay for ubiquitin-proteasome function was used to find chemical probes of this pathway. The assay used an ubiquitin-GFP construct expressed in U2OS cells (BioImage). Under basal conditions little GFP can be detected as it is degraded by the proteasome. However, treatment of the cells with a proteasome inhibitor such as MG-132 results in a rise in GFP levels that can be detected in as little as four hours. We used the Acumen-Explorer laser plate cytometer having a 488 nm laser as an excitation light source to detect the GFP. Compounds were screened in 1536-well plates using qHTS with a concentration-titration series range that varied from 46 uM to 2.9 nM.
NCGC Assay Protocol Summary:
Cells (U20S ps 2042) expressing ubiquitin (G76V-GFP) were maintained in DMEM with Glutamax-1 and high glucose, 10% FBS, 1% (v/v) penicillin-streptomycin, 0.5 mg/mL Geneticin (G418). The cells were seeded in 1536-well plates using a solenoid-based dispenser at 700 cells/5ul in DMEM medium with Glutamax-1 and high glucose containing 0.5% FBS, w/o phenol red, 25 mM HEPES. The plates were incubated at 37 °C/5% CO2 overnight. Then 23 nl of MG-132 in DMSO was added to the control wells at a final concentration of 10 uM. Next, 23 nL of library compounds in DMSO were added to the sample wells. The plates were incubated for 4 hrs at 37 °C/5% CO2. Following this incubation the plates were read on the Acumen using a cell object definition of 15 to 100 um in width and depth and a window of Total Intensity of between 77,200 and 2,720,000 FLU to enumerate GFP-expressing cells.
The %Activity was determined from the basal and MG-132 treated control wells. %Activity was determined by normalizing to the difference in signal between basal cells (0% Activity) and cells incubated with 10 uM of the proteasome inhibitor MG-132 (100% Activity). Concentration-response curves were fitted to the signals arising from the GFP fluorescence.
Assay Protocol Summary Table
Sequence Parameter Value Description
2. Time O/N 37C incubation
4. Compound 23 nL Libraries (46 uM to 2.9 nM)
5. Time 4 hr 37C incubation
6. Detector Acumen Total Intensity, GFP fluorescence (488 ex/515 em)
Keywords: NIH Roadmap, MLSCN, MLI, MLSMR, BioImage, proteasome, ubiquitin-GFP, qHTS, NCGC

Activation (GFP accumulation), inactive:
Cc1cc(=O)n2nc(N3CCCC(C(=O)N4CCN(C)CC4)C3)sc2n1 (stereo not drawn) -0.855%
CN(C)C(=O)/N=N\C(=O)N(C)C 0.779%
CCCC(CCC(=O)OC)(C(=O)OCC)c1csc(N)n1 (stereo not drawn) -4.11%
O=C(CSC1=NCCS1)Nc1nc(-c2ccccc2)cs1 -15.6%
COc1ccc(OC)c(C(=O)CSc2nnc(-c3cccs3)o2)c1 0%
Cc1ccc2cccc(O)c2[n+]1[O-] -6.52%
COc1ccc(OC)c(NC(=O)CSc2nc3cccnc3n2C)c1 -1.06%
CCCCC(=O)Nc1ccc(C(=O)NCCCn2ccnc2)cc1 -2.04%
CN1[C@H]2CC(OC(=O)[C@@H](CO)c3ccccc3)C[C@H]1[C@H]1O[C@H]12 (stereo partly drawn) 0.807% [at 20.5 µM]
Nc1ccc2c3c(cccc13)C(=O)NC2=O -1.64%
Cc1ccc(Cn2ccc(NC(=O)C3C4CCC(C4)C3C(=O)O)n2)cc1 (stereo not drawn) 13.5%
Cc1cccc(N2CCN(Cc3c(C)n(C)n(-c4ccccc4)c3=O)CC2)c1C -18.2% [at 9.17 µM]
Cc1onc(-c2ccccc2Cl)c1C(=O)NCCn1ccc2ccccc21 16%
CCOC(=O)c1cc(-c2ccc(Cl)s2)nc2c1c(C)nn2C -2.17%
COc1nc(NCc2ccc(Cl)cc2)nc(OC)n1 -9.93% [at 9.17 µM]
COc1ccc(-c2cc(C(F)(F)F)nc(SCCC(=O)NCc3ccco3)n2)cc1 -4.87%
COC(=O)C(C)Sc1ccc2nnc(-c3cccc(F)c3)n2n1 (stereo not drawn) 11.7%
CCNc1ncc2nc(CCc3ccccc3)c(=O)n(-c3ccc(OC)cc3)c2n1 -0.0408%
Cc1nnc(C)n1/N=C/c1ccc(C(C)C)cc1 1.85%
O=C(CN1CCN(C2CCCCC2)CC1)Nc1ccccc1N1CCCCC1 -0.833%
CS(=O)(=O)N1CCC2(CCN(c3ccncc3)CC2)CC1 -4.81%
COc1ccccc1NC(=O)CSc1nnc(Cc2cccn2C)n1-c1ccc(F)cc1 6.14%
CNC(=O)CN1C(=O)c2ccccc2S1(=O)=O 12.9%
Oc1c(CN2CCOCC2)ccc(CN2CCOCC2)c1O -4.99% [at 9.17 µM]
Cc1cc(C)c2nc3c(c([C@H](O)[C@@H]4CCCCN4)c2c1)CC/C3=C/c1ccc(Cl)cc1 1.75% [at 9.17 µM]
O=C(Nc1c[nH]c(=O)[nH]c1=O)Oc1ccccc1 7.84% [at 9.17 µM]
CC(=O)Nc1nc(C)c(Cc2ccccc2)c(=O)[nH]1 -8.77%
O=C(NC(c1ccccc1)c1ccccc1)N1CCN(CCO)CC1 -0.276%
O=C(c1cnccn1)N1CCC2(CCN(Cc3cc(C(F)(F)F)cc(C(F)(F)F)c3)CC2)CC1 -15.1%
CC1(C)NC(=O)N(CCOc2cccc(Oc3ccccc3)c2)C1=O 15%
Cc1ccccc1NC(=O)c1cnn(-c2ccccc2)c1NC(=O)c1ccco1 -3.93%
c1ccc(CSCCc2ccncc2)cc1 0.403% [at 9.17 µM]
CCOC(=O)c1cc2cc(C)ccc2[nH]1 2.14%
Cn1c(=O)cc(OCCCC(=O)N2CCN(c3ccccn3)CC2)c2ccccc21 15.3%
COc1ccccc1-n1c(CNC(=O)c2ccccc2)nnc1SCC(=O)Nc1nnc(C)s1 -3.39%
COc1ccccc1-c1nc(NCCNC(C)=O)c2ccccc2n1 2.52%
CCc1ccc(-c2nnn(Cc3nc4ccccc4s3)n2)cc1 -6.9%
CC(=O)OCC(=O)[C@@]1(O)CC[C@@H]2[C@H]3CCC4=CC(=O)C=C[C@]4(C)[C@]3(F)[C@@H](O)C[C@@]21C 14% [at 20.5 µM]
CCC(=O)N1c2ccc(S(=O)(=O)CCC(=O)N3CCN(c4ccccc4)CC3)cc2CC1C (stereo not drawn) 2.7%
CN(C)c1nc2n(c(=O)n1)CCO2 -3.46%
c1ccc(CCN2CCN=C2Cc2ccccc2)cc1 -3.08% [at 9.17 µM]
COc1ccccc1N1CCN(C(=O)c2cc(-c3ccc(Cl)c(Cl)c3)on2)CC1 -2.38%
Cc1nc(NC(=O)CCC(=O)O)sc1C(=O)N(C)C 2.7%
CN1CCN(CCCNC(=O)c2cc3c(=O)oc4ccccc4c3s2)CC1 -2.5%
COc1ccc(CC(=O)Nc2nc3n(n2)C(c2ccccc2)CC(=O)N3)cc1OC (stereo not drawn) 4.29%
COc1c(C)c2c(c(O)c1C/C=C(\C)CCC(=O)O)C(=O)OC2
CN(C)CCSS(=O)(=O)O 9.1% [at 9.17 µM]
CCCn1c(C)nc2c(NCCCCN(CC)CC)nc(C)nc21 -5.45%
CCOC(=O)N1CCN(C(=O)Cc2ccc(-n3c(=S)[nH]c4ccccc4c3=O)cc2)CC1 -2.38%
CCN(CC)CCCCn1c(-c2ccccc2)nc2c(N3CCOCC3)nc(C)nc21 3.9%
CCN(Cc1ccncc1)C(=O)c1cccc(S(=O)(=O)N2CCOCC2)c1 -14.4%
CN(C)CC/C=C1\c2ccccc2CSc2ccccc21 6.11% [at 20.5 µM]
CC[C@@H]1Cc2cc(O)ccc2C2=C1c1ccc(O)cc1C[C@H]2CC -4.8%
COc1ccc(C(=O)n2nc(-c3ccc(C)cc3)nc2N)cc1OC 3.88%
O=C(C1CCC1)N1CCc2cc(S(=O)(=O)NCc3cccnc3)ccc21 -8.71%
CC(C)CNC(=O)c1cc(-c2ccc(Br)cc2)on1 -3.89%
CCn1c(CNC(=O)c2ccc(OC)c(OC)c2)nnc1SCC(=O)Nc1ccccc1 6.19%
COCCNC(=O)c1snc2ccc(Cl)cc12 -1.98%
O=C(c1cc(C(F)(F)F)cc(C(F)(F)F)c1)N1CCC[C@@]2(CCN(c3ccccn3)C2)C1 -8.01%
COc1ccc(CCNC(=O)CSc2nc(C)nc3c2oc2ccccc23)cc1OC -5.16%
Cc1nnc(SCC(=O)NCc2ccccc2)s1 3.12%
COc1ccc2nccc(C(=O)O)c2c1 -8.23% [at 20.5 µM]
COC(=O)c1cc(NC(=O)CN2CCC(C(N)=O)(N3CCCCC3)CC2)cc(C(=O)OC)c1 -2.5%
COc1ccc(N(Cc2cc3cc(OC)ccc3[nH]c2=O)S(C)(=O)=O)cc1 7.12%
O=C(CN1CCOCC1)N1CCCc2c1c(=O)oc1ccc(OCc3ccccc3)cc21 -1.85%
O=C(O)/C(=C/c1c(C(=O)O)[nH]c2cc(Cl)cc(Cl)c12)c1ccccc1 0%
CCCn1c(-c2ccc(F)cc2)nc2c(NC3CCN(Cc4ccccc4)C3)nc(C)nc21 (stereo not drawn) -1.82%
COc1ccc(N(CC(=O)NC(C)(C)C)C(=O)c2ccco2)cc1 5.4%
CCOC(=O)c1cnc2sccn2c1=O 6.99%
COC(=O)Cn1c(=NC(=O)CSCC(=O)Nc2cc(C)on2)sc2ccccc21 -5.84%
Cc1ccc(C)c2[nH]c(=O)c(CCNC(=O)CC(C)C)cc12 2.17%
COc1cccc(Cn2c(=O)c(C)nc3cnc(Oc4ccccc4)nc32)c1 6.93%
O=c1c(-c2ccc(F)cc2)nc2cnc(N3CCNCC3)nc2n1Cc1cccs1 13.9%
Cc1ccc(SCc2cc(=O)[nH]c(N3CCCCC3)n2)cc1 1%
CC(=O)Oc1ccc(C(=O)Nc2nccs2)cc1 10.5%
CCn1c(=O)cc(SCC(=O)NCc2ccc3c(c2)OCO3)c2ccccc21 -2.7%
Oc1cc2c(cc1O)CN(C(=S)NCCc1ccc(Cl)cc1)CCC2
Cc1ccc(-c2c3c(=O)n(C)c(=O)n(C)c3cn2-c2ccccc2O)cc1 -3.34%
CCCCn1nnnc1NCc1cc(OC)c(OC)c(OC)c1 2.65%
CC(N)=NCc1cccc(CN)c1
CN1C(=O)C[C@H](c2ccccc2)C1=O 12.7% [at 20.5 µM]
Nc1nc2c(ncn2[C@H]2CC[C@@H](CO)O2)c(=O)n1C(=O)c1ccccc1 -2.15% [at 9.17 µM]
Cc1ccc(-n2ncc3c2ncn2nc(-c4ccco4)nc32)c(C)c1 -1.72%
CCCCC(=O)Nc1cc(C)c2c(=O)oc3ccccc3c2n1 0%
Cc1ccc(NC(=O)NCC(c2cccnc2)N2CCOCC2)cc1 (stereo not drawn) 1.97%
COc1cc(C2C(C#N)=C(C)NC3=C2C(=O)CC(C)(C)C3)ccc1O (stereo not drawn) -2.63%
COc1ccc(N2C(=O)c3cccc4cccc(c34)C2=O)nn1 -0.94%
O=C(Nc1nsc(-c2ccccc2)n1)c1ccncc1 3.23%
C[N+](C)(C)CCCCCNCC12CC3CC(CC(C3)C1)C2 -1.3%
CN(C)c1ccnc2sc3c(=O)n(Cc4ccccc4)cnc3c12 5.17%
O=C(O)CN(Cc1ccco1)S(=O)(=O)c1ccccc1 0%
CCOCCCNS(=O)(=O)Cc1ccccc1 5.26%
O=C(O)[C@H](CCc1ccccn1)c1ccccc1 -6.91% [at 9.17 µM]
